An excerpt weighted towards active compounds, which were near 2.4% of everything screened.
HSP90 refold inh: HSP90 refolding inhibition in rabbit reticulocyte lysate. 290,000 tested, 0.91% active. luciferase refolding luminescence, 3 h. AID 1789. inhibition, % at 5.6 µM;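 active = inhibition above the screen-wide mean plus 3 SD, computed separately per campaign, cut at about 16% in these data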;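 also: 0% = DMSO wells and 100% = 60 µM geldanamycin wells; inhibitors lower the luminescence because luciferase stays unfolded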
HSF1 inh: HSF1 inhibition. activity change, negative = inhibition, % at 7.5 µM (by protocol). 300,000 tested, 0.77% active. NIH3T3-HGL HSE-luciferase, MG132-induced, luminescence 8 h; hits give low values;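 active = more than half of replicate wells show activity change below -50%, luminescence cut by over half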;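 also: luciferase reports HSF-1 transcriptional activity via heat shock element; 0% = median of DMSO wells and -100% = zero luminescence signal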
C8 TRAIL sens: caspase-8 TRAIL sensitization. AID 624354. NB7+C8 cells + TRAIL, ATPlite viability luminescence. 360,000 tested, 1% active. inhibition (viability loss, TRAIL sensitization), % at 10 µM;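 active = compounds causing at least 50% loss of cell viability in the single-dose screen, relative to plate controls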
PPC-1+TRAIL kill: compounds killing PPC-1 cancer cells with TRAIL present (potentiator screen, no TRAIL-free arm) | PPC-1 cells + TRAIL, ATPLite viability luminescence | cell killing (% activity), % at 4 µM or 5 µM | AID 1443 | 220,000 tested, 0.41% active;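 active = cell killing above 50% in the first pass at 4 µM, then a duplicate retest at 5 µM averaging 50% or more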;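 also: plate controls were cells with TRAIL plus DMSO for no effect and medium-only wells lacking cells for full effect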
STAT1 inh: inhibitors of IFN-gamma induced STAT1 signaling; inhibition, % at 5.5 µM; NIH 3T3 STAT1-luciferase reporter, luminescence; 200,000 tested, 0.35% active; AID 920;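 active = inhibition above a set limit, the mean inhibition across all tested compounds plus 3 SD, cut at about 34% in these data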;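 also: 0% = IFN-gamma with DMSO and 100% = IFN-gamma with 300 µM nifuroxazide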
STAT3 inh-1: inhibitors of IL-6 induced STAT3 signaling | U3A cells, IL-6 STAT3-luciferase reporter, luminescence; host cell line lacks STAT1 | inhibition, % at 5.5 µM | 190,000 tested, 0.89% active;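 active = inhibition above the mean inhibition across all screened compounds plus 3 SD, cut at about 44% in these data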;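 also: 0% = DMSO only wells and 100% = 100 µM nifuroxazide control wells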
STAT3 inh-2: confirmation of STAT3 signaling inhibitors; AID 1265; U3A cells, IL-6 STAT3 luciferase reporter, luminescence; cell line lacks STAT1; shares compounds with STAT3 inh-1; inhibition, % at 5.7 µM; 1,200 tested, 45% active;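 active = inhibition above the hit cutoff computed for the primary STAT3 screen, cut at about 44% in these data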;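 also: 0% = IL-6 plus DMSO and 100% = IL-6 plus nifuroxazide control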
NFkB inh STAT3ct: counter-screen for STAT3 inhibitors: NF-kappaB inhibition | AID 1308 | shares compounds with STAT3 inh-1 | inhibition, % at 5.7 µM | 1,200 tested, 36% active | HEK293T NF-kB luciferase reporter, TNF-alpha induced;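 active = inhibition above the mean of solvent-only control wells plus 3 SD, cutoff set per campaign, cut at about 13% in these data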;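 also: 0% = TNF-alpha with DMSO and 100% = TNF-alpha with MG high control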
STAT1 inh STAT3c: counter-screen for STAT3 inhibitors: STAT1 inhibition; inhibition, % at 5.7 µM; NIH 3T3 STAT1-luciferase reporter, IFN-gamma induced, luminescence; AID 1317; shares compounds with STAT3 inh-1; 1,200 tested, 27% active;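 active = inhibition above the mean plus 3 SD of solvent-only control wells, limit set per screening run, cut at about 16% in these data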;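 also: 0% = DMSO with IFN-gamma and 100% = nifuroxazide control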
Starred values were filed as active, the others as inactive; · = no result shown.

SMILES	HSP90 refold inh	HSF1 inh	C8 TRAIL sens	PPC-1+TRAIL kill	STAT1 inh	STAT3 inh-1	STAT3 inh-2	NFkB inh STAT3ct	STAT1 inh STAT3c
CC(c1ccco1)N(C(=O)c1ccccc1F)c1ccccn1 (stereo not given)	2	-7	-1	3	-3	8	·	·	·
CCOc1ccc(NC(=O)N2CCN(c3nc4ccccc4s3)CC2)cc1	0	-13	-3	13	25	55*	39	3	17*
CCOC1=C2CN(S(=O)(=O)c3ccc(C)cc3)[C@H](c3cccc(Cl)c3)C[C@@H]2N(S(=O)(=O)c2ccccc2[N+](=O)[O-])[C@H](c2ccccc2)C1	·	·	5	·	·	·	·	·	·
O=[N+]([O-])c1ccccc1C=NN1CCCCCC1	·	·	-5	·	·	·	·	·	·
CCCCNC1=CC(=O)C(NCCCC)=CC1=O	·	·	-8	·	·	·	·	·	·
c1ccc(-c2noc(-c3ccc4ccccc4c3)n2)cc1	13	-46	55*	22	-56	57*	0	11	-89
COc1cc(OC)nc(C(NC(=O)C2CCN(Cc3c[nH]c4ccccc34)CC2)c2ccc(Cl)cc2)n1 (stereo not given)	·	·	33	·	·	·	·	·	·
C/C(=N/NC(=O)c1cc(C(C)C)[nH]n1)c1cccs1	6	17	25	24	-2	51*	7	-26	-64
COc1cc(NC(=O)c2ccc([N+](=O)[O-])o2)ccc1NC(=O)c1cccs1	-2	69	44	23	-14	44*	28	5	-14
O=C(Nc1cc(S(=O)(=O)N2CCCCC2)ccc1Cl)c1ccccc1NS(=O)(=O)c1ccc(F)cc1	-2	21	45	24	26	51*	36	18*	29*
O=C(COc1ccc(Br)cc1Br)NC1CCCC1	-2	16	36	20	-47	49*	53*	-2	-43
c1ccc(-c2cc(CSc3nc4ccccc4[nH]3)on2)cc1	4	41	19	-7	13	46*	37	11	14
COc1cc(OC)cc(C(=O)Nc2nnc(NC(=S)Nc3ccccc3)s2)c1	4	-6	21	13	7	61*	59*	-14	-14
CC(=O)Nc1cccc(-c2ccnc3c2CC(C)(C(=O)Nc2cccc(Oc4ccccc4)c2)O3)c1 (stereo not given)	·	·	14	·	·	·	·	·	·
Cn1nc(CC(=O)Nc2ccc(N3CCN(C(=O)OC(C)(C)C)CC3)cc2)c2ccccc2c1=O	4	-4	25	12	25	80*	83*	32*	22*
O=C(Nc1cccc(S(=O)(=O)Nc2ccc(Cl)cc2)c1)c1ccc(Cl)nc1	-2	-4	40	1	28	79*	81*	27*	23*
Cn1c2c(c(=O)n(C)c1=O)C(CC(=O)Nc1ccccc1)C(=O)N2 (stereo not given)	8	-67*	-14	19	-6	-5	·	·	·
CN(C(=O)c1ccccc1)c1nc2ccccc2s1	3	29	72*	49	-42	56*	10	-38	-120
O=C(CSC1=NCCS1)Nc1ccnc2ccccc12	4	-13	38	-4	32	64*	75*	21*	24*
CC(=O)N1CCc2c(sc(NC(=O)c3ccc([N+](=O)[O-])o3)c2C#N)C1	-1	-1	20	40	-16	58*	27	-19	22*
C/C(=N\Nc1nc(C)cc(-c2ccccc2)n1)c1ccccc1	-5	-6	20	·	·	·	·	·	·
CC12CCC(=O)C=C1CCC1C2C(O)CC2(C)C1CCC2(O)C(=O)COC(=O)CCC1CCCC1 (stereo not given)	·	·	8	·	·	·	·	·	·
COc1ccc(Nc2nc(-c3ccccc3)nc3ccccc23)cc1	-3	0	7	·	·	·	·	·	·
COc1ccc(OC)c(-c2cc(C(=O)Nc3cc(C)on3)no2)c1	-1	-64*	1	8	9	-7	·	·	·
CC(C)Oc1ccc(C(=O)NC2=NCCS2)cc1	8	1	59*	34	4	62*	30	-21	-79
SMILES	HSP90 refold inh	HSF1 inh	C8 TRAIL sens	PPC-1+TRAIL kill	STAT1 inh	STAT3 inh-1	STAT3 inh-2	NFkB inh STAT3ct	STAT1 inh STAT3c
CCOC(=O)n1c(SCC(N)=O)nc2ccccc21	1	-65*	0	7	-2	6	·	·	·
Cc1cc(C2(c3cc(C)c(NC(=O)CN4CCOCC4)c(C)c3)CCCCC2)cc(C)c1NC(=O)CN1CCOCC1	2	-57*	·	-8	2	1	·	·	·
CCCNC(=O)C1(C)CCN(Cc2cccc(OC(=O)c3ccccc3)c2)C1 (stereo not given)	·	·	9	·	·	·	·	·	·
CN(CC(=O)Nc1ccccc1Br)C(=O)c1cccn1C	·	-67*	0	·	·	·	·	·	·
O=C(NCc1ccccc1)C(c1ccc(-c2ccccc2)cc1)N1CCN(C(=O)C2CCCO2)CC1 (stereo not given)	·	·	-1	·	·	·	·	·	·
C[C@H](CO)N1C[C@H](C)[C@H](CN(C)C(=O)Nc2ccnc(N3CCOCC3)c2)OCc2cnnn2CCCC1=O	·	·	-4	·	·	·	·	·	·
Cc1ccc2nc(-c3ccc(NC(=O)COC(=O)c4ccco4)cc3)sc2c1	-3	-8	71*	55*	-45	50*	28	-20	-64
Clc1ccccc1-c1nnc(-c2ccc3c(c2)OCO3)o1	1	62	56*	47	-14	44*	11	-26	-106
CC(=O)N1CCN(C(=O)C2(NC(=O)Nc3cccc(F)c3)CCCCC2)CC1	2	20	-3	·	·	·	·	·	·
COc1ccc2nc(NC(=O)CCNC(=O)c3ccco3)sc2c1	·	·	4	·	·	·	·	·	·
O=C1NC(Cc2ccc(O)cc2)c2nc3ccc(F)cc3c(=O)n2-c2ncccc21 (stereo not given)	·	·	10	·	·	·	·	·	·
CC(O)(c1cccc(F)c1)c1nc(-c2cccc3cccnc23)cs1 (stereo not given)	·	·	-9	·	·	·	·	·	·
C=CCOc1ccccc1CN1CCC(Cc2ccccc2)CC1	-2	-8	17	·	·	·	·	·	·
CCC(=O)N1CCN(c2ccc(NC(=O)c3cc4ccccc4o3)cc2Cl)CC1	1	-2	61*	25	8	49*	34	-3	-14
O=C(/C=C/c1ccccc1Cl)Nc1ccc2c(c1)C(=O)NC2=O	-3	-12	15	14	1	13	·	·	·
CC(C)(C)NC(=O)C1(C)CCC(=O)N1CC(F)(F)F (stereo not given)	·	·	-6	·	·	·	·	·	·
CN(CC(=O)Nc1c(Cl)cccc1Cl)C(=O)c1cccn1C	-4	8	12	·	·	·	·	·	·

Screening data as filed in PubChem.
